HP1b binding inh: blocks HP1-beta chromodomain binding to methylated histone tails. P83916. AlphaScreen HP1-beta / biotin-H3K9me3 peptide binding. Potency, µM (series often up to 114 µM), without a hit: top-dose activity change, negative = inhibition, actives largely listed as inhibitors. 0.56% of 390,000 active. AID 540317; further: potency means the concentration at half of the fitted maximal effect; nearly all actives have a fitted effect of over 70% in size
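HP1-beta protein (50 nM final) preincubated 30 min at room temperature with biotinylated H3(1-18)K9me3 peptide (50 nM) in PBS pH 7.4, 0.01% Tween-20, then compound added for 30 min. AlphaScreen streptavidin donor/nickel chelate acceptor beads (10 ug/mL final), 30 min dark, luminescence read.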
KDM4E inh: JMJD2E (human) inhibition; B2RXH2; 1.6% of 230,000 active; JMJD2E catalytic domain, FDH-coupled NADH fluorescence (FDH is formaldehyde dehydrogenase); Potency, µM (series often up to 57.1 µM), without a hit: at the highest dose activity change, negative = inhibition, hits mostly inhibitors; active means well fitted inhibition curve with a large enough effect, not every such curve was filed as active; inconclusive means small, poorly fitted or top-dose-only effect, or another doubt; inactive means no such curve, though single readings can be large or run the other way;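 further: potency means the concentration at half of the fitted maximal effect; 0% = wells with enzyme and -100% = buffer wells without enzyme; nearly all actives have a fitted effect of over 50% in size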
Target sequence (B2RXH2 1-337 limits assumed): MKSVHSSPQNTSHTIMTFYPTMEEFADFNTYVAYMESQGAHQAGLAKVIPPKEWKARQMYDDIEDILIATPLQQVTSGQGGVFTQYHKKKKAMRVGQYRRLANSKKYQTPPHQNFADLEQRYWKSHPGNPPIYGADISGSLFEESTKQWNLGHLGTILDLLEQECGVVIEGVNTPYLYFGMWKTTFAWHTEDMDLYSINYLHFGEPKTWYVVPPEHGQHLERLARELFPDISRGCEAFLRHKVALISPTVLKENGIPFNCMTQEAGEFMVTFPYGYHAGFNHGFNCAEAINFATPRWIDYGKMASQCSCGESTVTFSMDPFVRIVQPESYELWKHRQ
PI5P4K alpha inh: PI5P4K alpha (human) kinase inhibition | max response, % | 1.2% of 330,000 active | PI5P4Kalpha enzyme, ADP-Glo luminescence, 60 min; hits give low values; active means max response of -50% or lower; inconclusive means between -30% and -50%; inactive means -30% or higher; further: value at the top dose of about 77 µM; on the % scale 0 is the no-effect control and ±100 the full control effect
Target sequence (P48426 whole entry, looked up): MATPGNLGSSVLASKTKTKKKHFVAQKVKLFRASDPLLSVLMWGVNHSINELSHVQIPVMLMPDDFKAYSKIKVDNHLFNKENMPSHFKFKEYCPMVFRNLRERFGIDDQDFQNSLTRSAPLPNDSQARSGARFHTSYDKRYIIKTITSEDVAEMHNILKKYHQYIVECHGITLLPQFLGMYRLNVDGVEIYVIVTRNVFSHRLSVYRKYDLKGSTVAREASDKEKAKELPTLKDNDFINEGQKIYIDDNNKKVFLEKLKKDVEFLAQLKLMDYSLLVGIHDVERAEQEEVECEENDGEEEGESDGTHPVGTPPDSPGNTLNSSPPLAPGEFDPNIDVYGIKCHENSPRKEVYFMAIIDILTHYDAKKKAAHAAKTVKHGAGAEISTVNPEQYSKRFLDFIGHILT
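PI5P4Kalpha ADP-Glo assay; 5 microM ATP final; 60 min RT reaction; HEPES pH 7.4/EGTA/CHAPS, 5% DMSO; controls lacking substrate or enzyme; luminescent end-point.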
JMJD2A Tudor inh: inhibitors of human JMJD2A Tudor domain | AlphaScreen JMJD2A-Tudor / H3K4me3 peptide binding | 4.4% of 390,000 active | O75164 | AID 504339 | Potency, µM (titrated, usually from 114 µM), for the others: at the top dose activity change, negative = inhibition, most hits filed as inhibitors; further: potency means the concentration at half of the fitted maximal effect; on the % scale 0 is the no-effect control and ±100 the full control effect; nearly all actives have a fitted effect of over 50% in size
BAZ2B inh: BAZ2B (human) inhibition | Q9UIF8 | AlphaScreen BAZ2B-H3K14Ac peptide displacement | Potency, µM (doses to about 114 µM), inactives show top-dose activity change, negative = inhibition, hits mostly inhibitors | 4.4% of 360,000 active | AID 504333; further: potency means the concentration at half of the fitted maximal effect; on the % scale 0 is the no-effect control and ±100 the full control effect; nearly all actives have a fitted effect of over 60% in size
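Inhibition is scored as reduced AlphaScreen emission. The BAZ2B/b-H3(5-23)K14Ac complex (50 nM each) in PBS pH 7.4, 0.01% Tween-20 meets compound (up to 110 uM) for 30 min at RT before bead addition.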
L3MBTL1 inh: L3MBTL1 (human) inhibition; 0.66% of 230,000 active; AlphaScreen L3MBTL1–H3K9me1 peptide binding; Q9Y468; Potency, µM (doses to about 57.1 µM), without a hit: top-dose activity, negative = inhibition, actives largely listed as inhibitors; further: potency means the concentration at half of the fitted maximal effect; on the % scale 0 is the no-effect control and ±100 the full control effect; nearly all actives have a fitted effect of over 60% in size
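Displacement of a biotinylated histone H3(1-15) peptide monomethylated at Lys9 (75 nM) from L3MBTL1 (50 nM) was measured by AlphaScreen after a 30 min room-temperature compound incubation; cefsulodin titration served as intraplate control.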
* hit, by the source's call; ? = inconclusive; nt = not tested or not shown; [ ] = remark or other dose. Shown are actives, neighbours in structure and some others; about 5.7% of the full set was active somewhere. Unless noted, the call rests on the fitted dose curve; in most records, active means well fitted inhibition curve with a large enough effect; inconclusive means small, poorly fitted or top-dose-only effect; inactive means no such curve, though single readings can be large or run the other way.

SMILES	HP1b binding inh	KDM4E inh	PI5P4K alpha inh	JMJD2A Tudor inh	BAZ2B inh	L3MBTL1 inh
Oc1c(C(c2ccccc2)N2CCN(Cc3ccccc3)CC2)sc2nc(-c3ccco3)nn12 (configuration not stated)	-9%	nt	nt	-25%	-34%	nt
CC(=O)c1ccc(Nc2ccc([N+](=O)[O-])c3nonc23)cc1	-9%	nt	-9	-30%	?	-16%
COc1ccc(/C=C/C(=O)C2C(=O)C=C(C)OC2=O)cc1O (configuration not stated)	-17%	?	-2	-23%	50µM*	2%
COc1ccccc1N1CCN(C(c2ccccc2)c2nnc(-c3ccccc3Cl)o2)CC1 (configuration not stated)	47%	nt	nt	-22%	-27%	nt
COc1cc(/C=N/N=C2/C(=O)Nc3ccccc32)cc(OC)c1O	-55%	-10%	?	?	50µM*	-18%
CCc1ccc(C(=O)NNC(=O)CN2C(=O)NC3(CCCC3)C2=O)cc1	53%	nt	-3	-6%	0%	5%
Cn1c(SCc2ccc(Br)cc2)nnc1-c1ccccn1	3%	3%	-1	-5%	79µM*	-1%
Cc1ccc(NC(=S)/C(=C(\[O-])c2ccc(C)c([N+](=O)[O-])c2)[n+]2ccccc2)cc1C	nt	-2%	nt	nt	56µM*	-12%
Clc1cccc(OCCCN2CCCC2)c1Cl	?	-24%	1	20µM*	-31%	-3%
Cc1c(Cl)c(-c2n[nH]c(=S)n2-c2ccccc2)nn1C	28%	-22%	0	4.5µM*	2%	0%
O=C(CNc1ccccc1)Nc1ccc(F)cc1	21%	0%	nt	-22%	-4%	21%
O=C(c1cccnc1)N1CCN(Cc2cccc(Br)c2)CC1	50µM*	?	nt	3.5µM*	19%	nt
Cc1ccc(/C=N/n2c(-c3ccco3)n[nH]c2=S)s1	14%	5%	-8	20µM*	-14%	-1%
Nc1nc(N)c(N=Nc2ccc(S(N)(=O)=O)cc2)c(=O)[nH]1	44%	2%	-62*	-10%	?	5%
CCn1c(=S)[nH]c2cc(S(=O)(=O)N3CCCCC3)ccc21	-22%	-9%	nt	79µM*	4%	nt
CN(C)c1ccc(C(CNS(=O)(=O)c2ccc(F)cc2)N2CCCC2)cc1 (configuration not stated)	10%	nt	nt	?	?	nt
COc1ccc(OC)c(-c2nnc3n2N=C(c2ccccc2OC)CS3)c1	nt	nt	nt	79µM*	nt	nt
O=C(N/N=C/c1c(O)ccc2ccccc12)c1cccc(C(F)(F)F)c1	26%	25µM*	14	-24%	-6%	-6%
C=Cc1ccc(COc2ccc3oc(-c4ccccc4)c(C(=O)OCC)c3c2)cc1	139%	nt	nt	103%	107%	nt
Cc1ccc(C)c(CN2C(=O)c3ccccc3S(=O)(=O)c3ccc(C(=O)N4CCN(Cc5ccccc5)CC4)cc32)c1	13%	nt	nt	-34%	?	nt
CCOc1ccccc1NC(=O)c1cc2c(=O)oc3ccccc3c2s1	50%	nt	nt	-26%	15%[57.1 µM]	nt
Cc1cc2c(s1)c1cnn(Cc3cc(F)c(F)c(F)c3)c(=O)c1n2C	nt	nt	nt	-19%	nt	nt
Cc1ccc2occ(CN3CCN(Cc4ccccc4)CC3)c(=O)c2c1	nt	-19%	nt	nt	?	10%
Cc1cccc(CS(=O)(=O)c2ncc(Cl)c(C(=O)Nc3nnc(C(C)C)s3)n2)c1	31%[57 µM]	nt	-12	?	?	nt
Cn1c(=S)c2[nH]c(SCCN3CCCC3)nc2n(C)c1=O	7%	?	-10	?	?	nt
SMILES	HP1b binding inh	KDM4E inh	PI5P4K alpha inh	JMJD2A Tudor inh	BAZ2B inh	L3MBTL1 inh
CCOC(=O)C1CCN(CCC(=O)Nc2ccc(Cl)cc2)CC1	8%	1%	13	-9%	1%	nt
O=c1c2cc(C(F)(F)F)ccc2sn1-c1ccccc1	nt	nt	-102*	nt	nt	nt
CCCc1ccc(O)c(N=Cc2cc(Br)cc(OCC)c2O)c1	22%	16µM*	-28	?	?	nt
Cc1cc(-c2csc(NCc3ccccc3)n2)c(C)n1C	-15%	28µM*	-55*	45µM*	40µM*	-13%
CCN1CCN(C(=O)Cn2ncc3c([nH]c4ccccc43)c2=O)CC1	26%	nt	2	-2%	-17%	nt
Oc1cc2c(cc1O)C(c1ccccc1)CNCC2 (configuration not stated)	?	20µM*	1	32µM*	nt	nt
COc1cc(F)c(S(=O)(=O)N2CCCN(S(=O)(=O)c3ccc(NC(C)=O)cc3)CC2)c(F)c1	nt	nt	nt	-27%	nt	nt
CCc1nnc(N/N=C/c2c(C)[nH]c3ccccc23)n1N	24%	6%	8	-31%	45µM*	-19%
OC(CNCc1ccc(Cl)cc1)COc1ccccc1 (configuration not stated)	?	nt	8	20µM*	56µM*	nt
COc1ccc(-n2c(=O)c3ccccc3n(CC(=O)Nc3cccc(OC)c3)c2=O)cc1	-7%	-28%	3	-4%[11.4 µM]	7%	nt
COc1cccc(-c2nnc(-c3ccc(C)o3)o2)c1	30%	0%	nt	-16%	-4%	-5%
CC1CCN(S(=O)(=O)c2ccc3c(ccn3CC(=O)NCc3ccc(N(C)C)cc3)c2)CC1	15%	nt	nt	?	?	nt

Screening data (PubChem BioAssay)
